Experimental findings from PubChem BioAssay (EPA / NIEHS) are described below.

Assay [1] can be described thus: TOX21_p53_BLA_p2_viability: Viability Assessment in the Tox21 HCT-116 p53 Agonism Beta-lactamase Assay, Phase 2 (AID 2283591).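 Note: actives lower the ATP signal meaning cytotoxicity.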 In outline:
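HCT116 p53-bla cells, 4000/well, dosed after 5 h plating (217-fold dilution of DMSO stocks) and incubated 16 h at 37C. Viability taken as cellular ATP by CellTiter-Glo luminescence after 30 min RT; signal loss marks cytotoxicity.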

Assay [2] has as its target Cellular tumor antigen p53 (Homo sapiens) (UniProt P04637). The assay is described as follows: TOX21_p53_BLA_p2_ratio: Tox21 HCT-116 p53 Agonism Beta-lactamase Assay, Ratio, Phase 2 (AID 2283592). In outline:
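HCT-116 cells with p53-responsive beta-lactamase reporter, 4000 cells/well, preincubated 5 h, then compound in DMSO (217-fold dilution) for 16 h at 37C. CCF4-AM substrate 2 h at room temperature; 460/530 nm emission ratio fitted upward versus DMSO.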

A short description of assay [3]: TOX21_p53_BLA_p3_viability: Viability Assessment in the Tox21 HCT-116 p53 Agonism Beta-lactamase Assay, Phase 3 (AID 2283593).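 Note: cells exposed to compound for 16 h before reading.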 In outline:
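HCT116 cells, 4000/well, dosed 5 h after plating by pin transfer (217-fold dilution from DMSO stock) and incubated 16 h at 37C, 5% CO2. Viability read as ATP luminescence with CellTiter-Glo after 30 min at room temperature.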

The target in assay [4] is Cellular tumor antigen p53 (Homo sapiens) (UniProt P04637). In words: TOX21_p53_BLA_p3_ratio: Tox21 HCT-116 p53 Agonism Beta-lactamase Assay, Ratio, Phase 3 (AID 2283596). In outline:
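HCT116 p53-bla cells (4000/well) given compound in DMSO (217-fold dilution) after 5 h, incubated 16 h at 37C. CCF4-AM substrate 2 h at room temperature; 460/530 nm emission ratio, gain fitted against DMSO.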

A short description of assay [5]: TOX21_p53_BLA_p4_viability: Viability Assessment in the Tox21 HCT-116 p53 Agonism Beta-lactamase Assay, Phase 4 (AID 2283597).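 Note: hits lower the luminescence signal meaning cytotoxicity.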 In outline:
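HCT-116 p53-bla cells, 4000/well, dosed after 5 h attachment and incubated 16 h at 37 °C, 5% CO2. Viability from CellTiter-Glo ATP luminescence after 30 min at room temperature, taken after the beta-lactamase read; loss of signal indicates cytotoxicity.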

Assay [6] has as its target Cellular tumor antigen p53 (Homo sapiens) (UniProt P04637). In words: TOX21_p53_BLA_p5_ratio: Tox21 HCT-116 p53 Agonism Beta-lactamase Assay, Ratio, Phase 5 (AID 2283599). A digest of the protocol: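 HCT-116 p53-bla cells (4000/well) plated 5 h, dosed with compound (217-fold DMSO dilution) for 16 h at 37 C; CCF4-AM substrate 2 h at room temperature. Activity is the 460/530 nm emission ratio (405 nm excitation), fitted in gain-of-signal direction versus DMSO.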

Assay [7] can be described thus: TOX21_p53_BLA_p5_viability: Viability Assessment in the Tox21 HCT-116 p53 Agonism Beta-lactamase Assay, Phase 5 (AID 2283600). A digest of the protocol:
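HCT-116 p53 beta-lactamase reporter cells, 4000/well, were exposed to compound (pin transfer, 217-fold dilution) for 16 hours at 37C. Cellular ATP was read by CellTiter-Glo luminescence after 30 min at room temperature.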

Assay [8] concerns the target Cellular tumor antigen p53 (Homo sapiens) (UniProt P04637). The assay is described as follows: TOX21_p53_BLA_p4_ratio: Tox21 HCT-116 p53 Agonism Beta-lactamase Assay, Ratio, Phase 4 (AID 2283601). A digest of the protocol:
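HCT-116 p53 beta-lactamase reporter cells (4000/well) preincubated 5 h, then compound (217-fold dilution of DMSO stock) for 16 h at 37C. CCF4-AM substrate added 2 h at room temperature; 460/530 nm emission ratio fitted upward versus DMSO.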

The target of assay [9] is PGR (gene 5241) (UniProt P06401). The assay is described as follows: TOX21_PR_BLA_Followup_Antagonist_ratio: Tox21 HEK293 Progesterone Receptor (PR) Antagonism Beta-lactamase Follow-Up Assay, Ratio (AID 2283934). In outline: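 Antagonist mode used 1 nM R5020 (final) as agonist on a beta-lactamase reporter line in HEK293T cells. Activity was taken from the substrate cleavage ratio after 16 hr exposure.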
PGR (gene 5241), sequence (P06401 whole entry, looked up): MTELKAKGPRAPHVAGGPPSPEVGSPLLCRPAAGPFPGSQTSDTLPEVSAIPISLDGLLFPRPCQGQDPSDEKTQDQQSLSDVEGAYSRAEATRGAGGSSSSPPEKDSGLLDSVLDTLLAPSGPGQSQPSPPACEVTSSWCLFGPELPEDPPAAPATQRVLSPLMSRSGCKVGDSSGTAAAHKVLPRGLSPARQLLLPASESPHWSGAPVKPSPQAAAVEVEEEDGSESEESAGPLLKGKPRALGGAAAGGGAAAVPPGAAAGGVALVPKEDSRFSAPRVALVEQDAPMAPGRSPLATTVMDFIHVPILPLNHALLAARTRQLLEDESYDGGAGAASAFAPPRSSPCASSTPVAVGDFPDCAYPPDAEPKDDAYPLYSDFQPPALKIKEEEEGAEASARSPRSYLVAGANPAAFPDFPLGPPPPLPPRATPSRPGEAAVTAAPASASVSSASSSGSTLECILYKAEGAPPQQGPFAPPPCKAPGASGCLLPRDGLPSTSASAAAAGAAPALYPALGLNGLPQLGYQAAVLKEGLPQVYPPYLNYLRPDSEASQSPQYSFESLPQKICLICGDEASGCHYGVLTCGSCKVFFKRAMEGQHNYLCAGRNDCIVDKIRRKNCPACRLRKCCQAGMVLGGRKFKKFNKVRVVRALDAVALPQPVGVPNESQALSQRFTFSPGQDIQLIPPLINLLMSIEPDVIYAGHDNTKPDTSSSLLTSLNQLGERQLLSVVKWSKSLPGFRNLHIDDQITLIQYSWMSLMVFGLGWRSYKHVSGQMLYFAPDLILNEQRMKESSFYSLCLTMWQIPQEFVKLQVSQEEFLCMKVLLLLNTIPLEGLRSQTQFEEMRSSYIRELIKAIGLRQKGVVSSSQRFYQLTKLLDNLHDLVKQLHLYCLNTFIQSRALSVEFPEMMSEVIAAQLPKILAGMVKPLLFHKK

Assay [10] in a line: TOX21_PR_BLA_Followup_Agonist_viability: Viability Assessment in the Tox21 HEK293 Progesterone Receptor (PR) Agonism Beta-lactamase Follow-Up Assay (AID 2283935).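 Note: signal loss means lower viability so actives are cytotoxic.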 In outline:
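Multiplexed viability counter-screen: ATP-coupled luciferase signal measured after 30 min at room temperature, following 16 hr compound treatment of PR-UAS-bla HEK293T cells grown in charcoal-stripped serum.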

Assay [11] can be described thus: TOX21_PR_BLA_Followup_Antagonist_viability: Viability Assessment in the Tox21 HEK293 Progesterone Receptor (PR) Antagonism Beta-lactamase Follow-Up Assay (AID 2283936).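 Note: hits lower the luminescence signal meaning cytotoxicity.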 A digest of the protocol: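 PR-UAS-bla HEK293T cells (3,000/well, 2% charcoal-stripped FBS) given compound plus R5020 agonist, 16 h at 37C. CellTiter-Glo added after bla read, 30 min at room temperature; luminescence loss indicates cytotoxicity.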

For assay [12], the target named is PGR (gene 5241) (UniProt P06401). The assay is described as follows: TOX21_PR_LUC_Followup_Antagonist: Tox21 HEK293 Progesterone Receptor (PR) Antagonism Luciferase Follow-Up Assay (AID 2283938).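 Note: curve fitted upward as signal gain over DMSO baseline despite antagonist label.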 A digest of the protocol:
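HEK293-PR-A-luc cells, 3,000/well, preincubated 5 h at 37C before compound addition in DMSO; 16 h compound exposure at 37C. ONE-Glo luciferase luminescence read after 30 min at room temperature, fitted relative to DMSO baseline.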

Assay [13] in a line: TOX21_PR_LUC_Followup_Agonist_viability: Viability Assessment in the Tox21 HEK293 Progesterone Receptor (PR) Agonism Luciferase Follow-Up Assay (AID 2283941).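 Note: loss of signal means cytotoxicity so actives lower viability.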 A digest of the protocol:
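Luminescent ATP quantitation (CellTiter-Glo) serves as the read-out; a drop flags cytotoxic compounds. Cells are HEK293-PR-A-luc grown in 10% charcoal-stripped FBS, plated 3,000/well, and exposed to compound for 16 h.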

A further assay concerns the target THRA (gene 7067) (UniProt P10827). The assay is described as follows: TOX21_TRA_COA_Antagonist_Followup_ratio: Tox21 Thyroid Hormone Receptor alpha Antagonism through Coactivator Recruitment Follow-Up Assay, Ratio (AID 2283953). In outline: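 This follow-up to the GH3 luciferase screen checks specificity in a cell-free format. It measures SRC-2 coactivator peptide binding to TRα LBD by TR-FRET and scores loss of ratio signal relative to DMSO.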

Assay [14] can be described thus: TOX21_TRB_BLA_Antagonist_Followup_viability: Viability Assessment in the Tox21 Thyroid Hormone Receptor beta Antagonism Beta-lactamase (BLA) Follow-Up Assay (AID 2283961). A digest of the protocol:
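HEK293T cells with GAL4-human TRβ LBD and UAS-bla reporter, 3,000 cells/well in 2% charcoal-stripped FBS medium; 11-point concentrations in triplicate, 18 h at 37C. Viability from ATP by CellTiter-Glo luminescence, 30 min RT, same plates.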

In another assay the target is THRB (gene 7068) (UniProt P10828). The assay is described as follows: TOX21_TRB_COA_Antagonist_Followup_ratio: Tox21 Thyroid Hormone Receptor beta Antagonism through Coactivator Recruitment Follow-Up Assay, Ratio (AID 2283967). A digest of the protocol:
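Cell-free TR-FRET: GST-TRb LBD (5.0 nM) with fluorescein-SRC-2 peptide (200 nM) and Tb anti-GST antibody (2 nM), 0.10% BSA. 520:495 nm emission ratio normalized to DMSO (0%) and T3 (100%).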

Assay [15] can be described thus: TOX21_TR_RXR_BLA_Antagonist_Followup_viability: Viability Assessment in the Tox21 Thyroid Hormone Receptor beta Retinoid X Receptor alpha (RXRa) Antagonism Beta-lactamase (BLA) Follow-Up Assay (AID 2283979). A digest of the protocol: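 RXRa-bla HEK293T cells (2,500/well, phenol red-free DMEM, 2% charcoal-stripped FBS) were attached 5 h, then exposed to compounds at 11 concentrations in triplicate for 16 h at 37C. Viability measured by CellTiter-Glo ATP luminescence, bidirectional fitting versus DMSO.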

The nature of assay [16]: CCTE_Harrill_HTTr_Viability_MCF7: CCTE's 6-hour Cell Viability Assessment for the High-Throughput Transcriptomics (HTTr) Platform, in MCF-7 cells cultured in DMEM + 10% fetal bovine serum, Harrill Lab (AID 2284010; active = hit-call score of the fitted dose curve at least 0.9, where 1 is the maximum; inactive = score below 0.9). In outline:
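Viability measured through PI dye exclusion by high-content imaging at 6 h post-dosing.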

A short description of assay [17]: CCTE_Harrill_HTTr_Apoptosis_MCF7: CCTE's 6-hour Apoptosis Assessment for the High-Throughput Transcriptomics (HTTr) Platform, in MCF-7 cells cultured in DMEM + 10% fetal bovine serum, Harrill Lab (AID 2284011; active = hit-call score of the fitted dose curve at least 0.9, where 1 is the maximum; inactive = score below 0.9). In outline: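 MCF-7 cells in DMEM + 10% FBS exposed 6 h to chemicals over an eight-point dilution series. Caspase-3/7 activation imaged by high-content CellEvent Green staining; fitted bidirectionally versus DMSO.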

“And” between values parts separate entries of the source, which are not always exact repeats. Identical values can stand only once. Records with an inconclusive call do not appear. The source made the active and inactive calls. Rule for the calls, unless noted: active = hit-call score of the fitted dose curve at least 0.9, where 1 is the maximum; inconclusive = response in the unintended direction; inactive = score below 0.9.

THRB (gene 7068), sequence (P10828 whole entry, looked up, the tested form may be a part): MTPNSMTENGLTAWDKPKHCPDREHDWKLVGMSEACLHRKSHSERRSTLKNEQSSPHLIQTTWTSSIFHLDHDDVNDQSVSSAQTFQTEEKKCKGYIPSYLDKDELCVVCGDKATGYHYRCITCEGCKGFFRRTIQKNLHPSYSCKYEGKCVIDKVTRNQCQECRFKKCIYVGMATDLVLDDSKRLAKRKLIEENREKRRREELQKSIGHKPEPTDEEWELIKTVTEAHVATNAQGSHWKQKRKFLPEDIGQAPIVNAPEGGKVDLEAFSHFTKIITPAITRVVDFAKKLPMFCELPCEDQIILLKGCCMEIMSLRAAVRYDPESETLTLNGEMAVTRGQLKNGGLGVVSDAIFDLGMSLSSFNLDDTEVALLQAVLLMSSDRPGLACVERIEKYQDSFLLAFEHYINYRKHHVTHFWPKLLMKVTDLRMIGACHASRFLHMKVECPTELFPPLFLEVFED
Cellular tumor antigen p53 (Homo sapiens), sequence (P04637 whole entry, looked up): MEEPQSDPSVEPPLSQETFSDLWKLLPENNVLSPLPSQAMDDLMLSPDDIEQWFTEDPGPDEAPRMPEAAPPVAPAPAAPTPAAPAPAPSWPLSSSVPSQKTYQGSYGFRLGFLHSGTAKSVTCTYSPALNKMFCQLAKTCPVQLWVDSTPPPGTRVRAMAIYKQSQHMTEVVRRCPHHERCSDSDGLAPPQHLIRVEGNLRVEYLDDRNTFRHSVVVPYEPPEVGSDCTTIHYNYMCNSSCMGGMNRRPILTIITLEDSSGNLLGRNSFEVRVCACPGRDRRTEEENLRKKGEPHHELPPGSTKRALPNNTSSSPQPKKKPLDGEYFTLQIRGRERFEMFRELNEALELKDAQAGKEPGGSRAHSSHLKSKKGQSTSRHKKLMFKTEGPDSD
THRA (gene 7067), sequence (P10827 whole entry, looked up, the tested form may be a part): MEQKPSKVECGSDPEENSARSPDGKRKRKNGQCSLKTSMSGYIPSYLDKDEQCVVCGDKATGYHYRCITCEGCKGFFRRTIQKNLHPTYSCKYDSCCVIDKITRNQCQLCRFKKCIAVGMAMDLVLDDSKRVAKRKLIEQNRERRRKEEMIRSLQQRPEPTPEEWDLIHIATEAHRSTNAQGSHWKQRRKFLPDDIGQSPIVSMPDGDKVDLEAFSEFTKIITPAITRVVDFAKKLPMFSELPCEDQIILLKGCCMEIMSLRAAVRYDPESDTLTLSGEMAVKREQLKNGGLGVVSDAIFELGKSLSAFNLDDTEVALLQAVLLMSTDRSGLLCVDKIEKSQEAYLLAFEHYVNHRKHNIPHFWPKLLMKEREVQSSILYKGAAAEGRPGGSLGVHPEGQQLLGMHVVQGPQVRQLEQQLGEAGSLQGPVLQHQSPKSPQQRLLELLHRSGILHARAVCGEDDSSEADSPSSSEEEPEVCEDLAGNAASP

For `COCCOC(=O)C1=C(C)NC(C)=C(C(=O)OC/C=C/c2ccccc2)C1c1cccc([N+](=O)[O-])c1` (configuration not stated), the result in assay [1], in [2], in [3], in [4], in [5] and in assay [6] was inactive. Moreover, the result in assay [7], in assay [8], in [10], in assay [11] and in assay [13] was inactive. The half-maximal activity concentration (AC50) with PGR (gene 5241) [9] is 6120 nM (active); in the assay with PGR (gene 5241) [12], 7180 nM (active).
On to `O=C1C(=O)c2ncccc2-c2cccnc21`, for which the compound was called inactive (in assay [1]; in assay [3]; in assay [7]; with THRA (gene 7067); with THRB (gene 7068); in assay [15]). The concentration at half-maximal activity (AC50) in assay [2] was 1.01 µM (active); in assay [4], 1.08 µM (active); in assay [5], 5120 nM (active); in assay [6] it was 599 nM (active); in assay [8], 960 nM (active); in assay [14] it was 5410 nM (active).
Take `C1=CCC(c2ccccc2)CC1` (configuration not stated): the outcome in assay [1], in assay [2], in assay [3], in assay [4], in assay [5] and in [6] was inactive. The outcome in [7], in [8], in assay [16] and in assay [17] was inactive.
Turning to `COC(=O)Nc1nc2ccc(Sc3ccccc3)cc2[nH]1`, the outcome (in assay [1]; in assay [3]; in [5]; in assay [7]; in the assay with THRA (gene 7067); in [14]) was inactive. Besides, the outcome (with THRB (gene 7068); in assay [15]) was inactive. Besides, the AC50 in assay [2] was 99.9 nM (active) and 139 nM (active); in [4], 163 nM (active) and 98.8 nM (active); in assay [6], 161 nM (active) and 97.3 nM (active); in [8], 122 nM (active) and 96.1 nM (active).
For the compound `CC1(C)[C@@H](O[C@H]2O[C@H](C(=O)O)[C@@H](O)[C@H](O)[C@H]2O[C@@H]2O[C@H](C(=O)O)[C@@H](O)[C@H](O)[C@H]2O)CC[C@]2(C)[C@H]3C(=O)C=C4[C@@H]5C[C@@](C)(C(=O)O)CC[C@]5(C)CC[C@@]4(C)[C@]3(C)CC[C@@H]12`, the outcome in [1], in assay [2], in [3], in [4], in assay [5] and in [6] was inactive. Also, the call in assay [7], in assay [8], in [16] and in [17] was inactive.
In the case of `Brc1cc(Oc2cc(Br)c(Br)c(Br)c2Br)c(Br)c(Br)c1Br`, the compound was classed as inactive in assay [1], in [2], in assay [3], in assay [4], in assay [5] and in assay [6]. Besides, the outcome (in assay [7]; in [8]; with THRA (gene 7067); in assay [14]; with THRB (gene 7068); in assay [15]) was inactive.
Regarding `CC(C)=CCC1=C(O)c2ccccc2C(=O)C1=O`, the compound was classed as inactive (in assay [1]; in [3]; in [5]; in assay [7]; in the assay with THRA (gene 7067); in assay [14]). For the same compound, the call in assay [15] was inactive. The AC50 in [2] is 1.36 µM (active); in assay [4], 1.27 µM (active); in assay [6], 1740 nM (active); in assay [8] it was 2710 nM (active); with THRB (gene 7068) it was 31300 nM (active).
With `COc1cc2ncnc(Nc3ccc(F)c(Cl)c3)c2cc1OCCCN1CCOCC1`, the compound was called inactive in assay [1], in assay [2], in assay [3], in assay [4], in assay [6] and in assay [7]. Moreover, the outcome in [8] was inactive. For the same compound, the half-maximal activity concentration (AC50) in [5] was 40700 nM (active).
As for `CC1(C)S[C@@H]2[C@H](NC(=O)[C@H](N)c3ccc(O)cc3)C(=O)N2[C@H]1C(=O)O`, the result in assay [1], in assay [2], in assay [3], in assay [4], in assay [5] and in assay [6] was inactive. The call in assay [7] and in [8] was inactive.
